RORgamma inh = ROR gamma (mouse) transcription inhibition | P51450 | Drosophila S2 Gal4-RORgamma UAS-luciferase reporter, 20 h | Potency, µM (doses to about 53.6 µM), hits mostly inhibitors | 310,000 tested, 5.4% active | AID 2551; note: nearly all actives have a fitted effect of over 60% in size
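Using a luciferase readout, inhibitors were identified by reduced reporter activity in Drosophila cells coexpressing a copper-inducible Gal4–ROR gamma fusion and UAS-driven Photinus luciferase, incubated 20 hr after 700 uM copper sulfate.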
DT40 TDP1 CPT = growth inhibition of DT40 Tdp1-/-;hTDP1 cells with camptothecin (screen for TDP1 inhibitors); chicken DT40 Tdp1-/-;hTDP1 cells + 20 nM CPT, ATP luminescence, 48 h; 420,000 tested, 12% active; Potency, µM (series often up to 46.2 µM), most hits filed as inhibitors; note: nearly all actives have a fitted effect of over 55% in size
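Chicken DT40 Tdp1-/- cells complemented with human TDP1, 400 cells/well, exposed to compounds plus 20 nM camptothecin for at least 48 h at 37 C; viability read as ATP content by CellTiter-Glo luminescence.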
12-LOX inh = blocks human arachidonate 12S-lipoxygenase. 580,000 tested, 1.1% active. purified 12hLO, xylenol orange hydroperoxide absorbance. P18054. Potency, µM (doses to about 108 µM), usual class: inhibitors. AID 1671190
Target sequence (P18054 whole entry, looked up): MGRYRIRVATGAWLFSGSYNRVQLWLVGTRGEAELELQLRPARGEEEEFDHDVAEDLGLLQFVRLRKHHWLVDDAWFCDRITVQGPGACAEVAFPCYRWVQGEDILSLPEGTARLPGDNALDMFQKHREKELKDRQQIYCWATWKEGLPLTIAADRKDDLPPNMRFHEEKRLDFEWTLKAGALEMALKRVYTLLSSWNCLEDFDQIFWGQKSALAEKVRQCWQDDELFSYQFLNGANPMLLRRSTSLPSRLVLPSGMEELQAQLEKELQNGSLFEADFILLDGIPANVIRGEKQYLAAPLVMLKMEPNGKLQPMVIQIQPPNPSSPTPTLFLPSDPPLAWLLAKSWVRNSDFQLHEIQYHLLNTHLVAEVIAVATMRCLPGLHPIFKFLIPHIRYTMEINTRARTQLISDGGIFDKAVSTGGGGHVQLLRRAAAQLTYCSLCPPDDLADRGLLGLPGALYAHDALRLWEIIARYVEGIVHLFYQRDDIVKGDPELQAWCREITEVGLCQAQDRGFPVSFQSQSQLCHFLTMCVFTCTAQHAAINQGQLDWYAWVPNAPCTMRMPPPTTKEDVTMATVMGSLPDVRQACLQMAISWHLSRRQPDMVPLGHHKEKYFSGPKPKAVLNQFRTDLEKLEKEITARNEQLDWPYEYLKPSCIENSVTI
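Purified human 12hLO at 150 nM in 25 mM Hepes, 0.01% Triton X-100, pH 7.0, preincubated 15 min at room temperature with compound. Reaction started with 40 uM arachidonic acid, 30 min at room temperature. Hydroperoxide measured by Fe-xylenol orange, 573/405 nm absorbance ratio.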
ELG1 DNA repair = inhibitors of ELG1-dependent DNA repair in HEK293T cells; AID 504467; 330,000 tested, 2.3% active; Potency, µM (doses to about 46.1 µM), usual class: inhibitors; HEK293T ELG1-luciferase reporter, luminescence, 16 h; DNA damage induced by 5-fluorouridine; note: nearly all actives have a fitted effect of over 55% in size
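HEK293T cells expressing luciferase-tagged ELG1 (2,000/well) received 5-Fluorouridine plus compound or DMSO for 16 hr at 37 °C. Luciferase was read by ONE-Glo luminescence after 30 min at room temperature.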
DT40 TDP1 no CPT = qHTS for Inhibitors of human tyrosyl-DNA phosphodiesterase 1 (TDP1): qHTS in cells in absence of CPT. DT40 Tdp1-/- hTDP1 cells, no CPT, ATP luminescence, 48 h. Potency, µM (top dose mostly 46.2 µM), usual class: inhibitors. 420,000 tested, 15% active; note: nearly all actives have a fitted effect of over 55% in size
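Stably hTDP1-transfected Tdp1-null chicken DT40 cells were treated with library compounds minus camptothecin and grown for at least 48 hr at 37 °C, after which cellular ATP was quantified by luminescence.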
VP16 counter = inhibits Gal4-VP16 luciferase reporter, ROR gamma counter-screen; Drosophila S2 Gal4-VP16 UAS-luciferase, luminescence, 20 h; 310,000 tested, 3.5% active; Potency, µM (series often up to 53.6 µM), hits mostly inhibitors;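 note: Gal4-VP16 expression switched on by copper sulfate through the metallothionein promoter; nearly all actives have a fitted effect of over 50% in size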
Numbers stand for hits; i = inactive; ? = inconclusive; nt = not tested or not shown; ! = not active in a repeat; [ ] = another dose, or the depositor's remark. Shown are actives, neighbours in structure and some others; about 15% of the full set was active somewhere. Calls come from the whole dose curve; as a rule, active = well fitted curve in the direction sought with a large enough effect; inconclusive = small, poorly fitted or top-dose-only effect, or another doubt; inactive = no such curve, though single readings can be large; an effect the other way counts as inactive or inconclusive.

SMILES	RORgamma inh	DT40 TDP1 CPT	12-LOX inh	ELG1 DNA repair	DT40 TDP1 no CPT	VP16 counter
Cc1cccc(C)c1-n1nnnc1-c1nc2cc(Br)ccc2[nH]c1=O	nt	?	?	nt	i	nt
COc1cccc(NS(=O)(=O)c2ccc(Br)s2)c1	3.5µM	i	i	i	i	4.5µM
CNC(=O)c1[nH]cnc1C(=O)N[C@@H](Cc1ccccc1)C(=O)OCc1ccccc1	17.8µM	14.6µM	i	?	?	?
CCOC(=O)C1=C[C@@H](C(C)(C)C)N(S(=O)(=O)c2ccc(C)cc2)[C@H]1c1cccc(Cl)c1	nt	15µM	i	nt	13µM	nt
COc1ccc(Cn2c(-c3ccc(C)cc3)nc3c(c(=O)c4ccccc4n3C)c2=O)cc1	i	15µM	i	?	?	i
Cc1c(C(=O)N(C)c2ccc(Cl)cc2)cnn1-c1ccccc1	i[1.91 µM]	?	i	?	4.61µM	i
Cn1c(=O)c2ncn(CC(=O)Nc3cccc(-c4nc5ccccc5s4)c3)c2n(C)c1=O	i	15µM	i	?	15µM	i
O=C(Nc1ccc(Cl)cc1)c1cnn2c1NC(c1ccccc1)=CC2c1ccccc1 (configuration not stated)	nt	?	i	nt	?	nt
COc1ccc(-n2c3c(c(=O)[nH]c2=O)CN(C2CCCC2)CN3)cc1Cl	nt	nt	i	nt	nt	nt
O=C(CCNc1cc(Cl)cc(Cl)c1)c1cccs1	i	?	i	i	?	i
COCC1CN(C(C)=O)CC12CCN(Cc1cccc(OC)n1)CC2 (configuration not stated)	nt	nt	i	nt	nt	nt
CCCNS(=O)(=O)c1ccc(CCC(=O)Nc2ccc3c(c2)OCCO3)cc1	i	i	i	i	i	i
C=C[C@@H]1c2cccc(C)c2N(S(=O)(=O)c2ccc(C)cc2)[C@H](c2ccccc2)C1(C#N)S(=O)(=O)c1ccccc1 (some centres not stated)	nt	?	?	i	21µM	nt
O=S1(=O)N=C(Nc2ccccc2)c2ccccc21	nt	nt	i	nt	nt	nt
COc1ccc(-c2csc(C(NC(C)=O)c3cccc(F)c3)n2)cn1 (configuration not stated)	nt	15µM	?	nt	?	nt
O=C(NCC(c1ccc2c(c1)OCO2)N1CCN(c2ccccc2)CC1)c1ccccc1 (configuration not stated)	nt	13µM	i	nt	10µM	nt
O=C1CS/C(=N/N=C/c2cccs2)N1Cc1ccc(F)cc1	i	18µM	i	21µM	?	i
CCN(CC)C(c1ccc(C)cc1)c1nnnn1C1CCCCC1 (configuration not stated)	i	?	i	i	18µM	i[0.365 µM]
CCCCCCc1cc2cc(-c3nnc(-c4cc(OC)c(OC)c(OC)c4)o3)c(=O)oc2cc1O	i	?	nt	?	23µM	i
O=C(CCc1ccccc1)N1CCC2(CC1)NC(=O)N(c1ccccc1)N2	nt	nt	2.24µM	nt	nt	nt
COc1ccc(CCNC(=O)c2ccc3c(c2)N(Cc2cccc(C)c2)C(=O)c2ccccc2S3(=O)=O)cc1OC	nt	8.2µM	i	nt	12µM	nt
CCOc1ccc2[nH]cc(S(=O)(=O)c3ccc(C)cc3)c(=O)c2c1	?	?	i	16µM	?	i
Cc1ccc(S(=O)(=O)N2CCN(C(C)C(=O)NCC(C)c3ccccc3)CC2)cc1 (configuration not stated)	nt	?	i	?	23µM	nt
COc1ccc(OC)c(/C=N/Nc2nncn2/N=C/c2cc(OC)ccc2OC)c1	?	8.2µM	i	?	7.3µM	?
CC(C)(C)C(=O)O/N=C(\N)c1ccc([N+](=O)[O-])s1	i	6.5µM	?	?	6.5µM	?
SMILES	RORgamma inh	DT40 TDP1 CPT	12-LOX inh	ELG1 DNA repair	DT40 TDP1 no CPT	VP16 counter
CC(=O)Nc1ccc(/C=C/c2ccnc3ccccc23)cc1[N+](=O)[O-]	nt	1.4µM	nt	nt	?	nt
CCCCCCn1nc(C(=O)OCn2nnc3ccccc3c2=O)c2ccccc2c1=O	nt	nt	i	nt	nt	nt
CCn1nc(C)c(CNC(=O)Nc2ccc(OC)cc2OC)c1C	nt	nt	i	nt	nt	nt
CCN(CC)CCN1CNC(=S)NC1	nt	i	i	nt	i	nt
CC(C)OCc1cccc(CNC(=O)CNC(=O)C2CCCC2)c1	nt	nt	i	nt	nt	nt
COc1ccc(-c2csc(Nc3ccc(S(N)(=O)=O)cc3)n2)cc1	i	?	i	16µM	?	i
COc1cc2c(cc1NC(=O)C(C)NCc1ccccc1)oc1ccccc12 (configuration not stated)	i	?	i	i	16µM	?
Cc1ccc(/C=N/NC(=O)c2ccc(Cn3cc([N+](=O)[O-])cn3)o2)cc1	i	i	i	i	i	i
O=C(c1cccc(S(=O)(=O)NCc2ccccc2)c1)N1CCCC(C(F)(F)F)C1 (configuration not stated)	nt	i	i	?	?	nt
CCC1CCCCN1CCCNC(=O)CN1C(=O)CSc2ccc(S(=O)(=O)N3CCC(C)CC3)cc21 (configuration not stated)	i	?	i	i	23.1µM!	i
CC(C)(C)[C@@H]1C=C(C(=O)N2CCN(Cc3ccccc3)CC2)O[C@H](OCc2ccc(CO)cc2)C1	i	13µM	i	i	?	i
O=C1c2ccccc2NC2CCCCC12 (configuration not stated)	i	?	i	?	23µM	?
CN(C)CCCNC1CCCCC1	nt	nt	i	nt	nt	nt
N#C/C(=C/c1ccc(OCc2ccc3ccccc3c2)cc1)c1nc2ccccc2[nH]1	nt	nt	i	nt	nt	nt
CCCC1=Nc2cc(C(=O)NCCc3ccccc3)ccc2Sc2ccc(C)cc21	nt	4.6µM	i	nt	6.5µM	nt
CCOC(=O)c1ccccc1NC(=O)CN1C(=O)NC2(CCCCC2)C1=O	nt	nt	i	nt	nt	nt
CCCN(CC(=O)Nc1ccccc1OC)C(=O)Cc1ccc2c(c1)CCC2	nt	18.4µM	nt	i	?	nt
CC(C)CNc1nc2c(c(=O)n(C)c(=O)n2C)n1Cc1ccc(F)cc1	nt	nt	i	nt	nt	nt
Nc1[nH]n2c(=O)c3c(nc2c1N=Nc1ccccc1)CCCC3	i	?	i	?	18µM	i
O=C(CCNc1c(-c2ccc(F)cc2)nc2cnccn12)NC1CCCC1	nt	nt	i	nt	nt	nt
FC(F)Oc1ccc(/C=N/NC(=S)Nc2cc(C(F)(F)F)ccc2Cl)cc1	1.3µM	?	i	i	?	5.6µM
CCOc1cc2c(cc1NC(=O)CC1CCCC1)OC(C)C2 (configuration not stated)	nt	nt	i	nt	nt	nt
O=C1NC(=NC2CCCC2)C2(CCCN(CC3CCCCC3)C2)N1c1cccnc1 (configuration not stated)	nt	nt	i[6.33 µM]	nt	nt	nt
CCCCCC(=O)N1C[C@H](n2cc(-c3ccc(F)cc3)nn2)[C@@H](O)C[C@@H]1c1ccc(OC)cc1	nt	i	i	nt	i	nt
O=S(Cc1cc(Sc2ccccc2)nc(-c2ccccc2)n1)c1ccccc1 (configuration not stated)	i	?	i	?	16µM	i
CCCn1c(=O)c2ccc(C(=O)NCC(C)C)cc2n2c(SCc3ccc(F)cc3)nnc12	nt	nt	i	nt	nt	nt
NC(=O)c1nnn(Cc2cc(Cl)c(C(=O)c3ccc(Cl)cc3)c(Cl)c2)c1N	nt	4.6µM	?	nt	16µM	nt
Cc1nc(C)c(C(=O)N2CCn3c(nnc3[C@@H]3C[C@@H](O)CN3Cc3ccccc3)C2)s1	nt	nt	i	nt	nt	nt

Bioassay records from PubChem.
